High-throughput results: PubChem BioAssay, National Center for Advancing Translational Sciences (NCATS)
Shiga inhibitor: inhibitors of Shiga toxin in Vero cells; Vero cells, Shiga toxin protein synthesis inhibition reporter; actives 9.2% (n = 290,000); inhibition, % at 38.7 µM; in the data active = inhibition mostly above about 28%, no sharp cut-off; inactive = mostly below about 43%; also: 0% is about no effect
Cycloheximide cs: counter-screen for Shiga toxin inhibitors: cycloheximide protein synthesis inhibition. cell reporter, cycloheximide protein synthesis inhibition counterscreen. max response, %. actives 12% (n = 300,000). AID 2314; in the data active = max response mostly above about 13%, no sharp cut-off; inactive = mostly below about 14%; also: read at 38.3 µM for the half of the compounds with a filed dose; 0% is about no effect
Pf growth 48h: P. falciparum growth inhibition at 48 hours (one generation); P. falciparum luciferase growth in erythrocytes, 48 h; Potency, µM (highest dose often 28.7 µM), for inactives: at the top dose activity change, negative = inhibition, most hits filed as inhibitors; actives 5.9% (n = 310,000); AID 504832; also: potency is read from the fitted curve at half-maximal effect; % is scaled to controls: 0 for no effect and ±100 for the full control effect
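First compound was added to culture medium, then infected red cells at 0.1% parasitemia and 2% hematocrit (final). After incubation at 37 C under 5% CO2, luciferase detection reagent was dispensed and light output recorded.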
HCV inhibitor: HCV inhibition. actives 3.4% (n = 340,000). AID 651820. Potency, µM (top dose mostly 41.8 µM), without a hit: top-dose activity change, negative = inhibition, most hits filed as inhibitors. Huh7.5.1 HCVcc-Cre infection, luciferase reporter, 44 h; also: potency is read from the fitted curve at half-maximal effect; % is scaled to controls: 0 for no effect and ±100 for the full control effect
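Infectious HCVcc-Cre (~0.5 moi) was added to cells just after compound, with cells seeded 4 h earlier at 1,000 per well. Luciferase activity after 44 h culture reported infection; substrate was incubated 15 min at room temperature before reading.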
AMA1 RON2 block: AMA1-RON2 (P. falciparum) interaction inhibition | actives 0.2% (n = 360,000) | Potency, µM (highest dose often 58.2 µM), without a hit: at the highest dose activity change, negative = inhibition, usual class: inhibitors | AlphaScreen AMA1-biotinylated RON2 peptide binding | AID 720542;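 also: potency is read from the fitted curve at half-maximal effect; 0% = vehicle wells and -100% = peptide control; nearly all actives have a fitted effect of over 45% in size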
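AMA1 (3D7) with his tag at 25 nM final met compounds first, then biotinylated RON2 peptide at 25 nM; detection used donor plus acceptor beads, 10 µg/mL apiece, read by AlphaScreen after 30 min at room temperature.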
Pf growth 96h: P. falciparum growth inhibition at 96 hours; P. falciparum luciferase reporter growth, 96 h; Potency, µM (doses to about 28.7 µM), for inactives: at the highest dose activity change, negative = inhibition, usual class: inhibitors; actives 6.9% (n = 320,000); AID 504834; also: potency is read from the fitted curve at half-maximal effect; % is scaled to controls: 0 for no effect and ±100 for the full control effect
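Two parasite generations (96 h, 37 C, 5% CO2) of compound exposure in infected erythrocytes (0.05% parasitemia, 2% hematocrit). Luciferase-reporter P. falciparum; decreased luminescence indicates inhibited growth, aimed at apicoplast-acting delayed death.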
* hit, by the source's call. Only some compounds are listed: those with a hit (about 21% of all), similar ones and a draw of the others. Unless noted, calls follow the shape of the dose curve; as a rule, active = well fitted curve in the direction sought with a large enough effect; inconclusive = small, poorly fitted or top-dose-only effect, or another doubt; inactive = no such curve, though single readings can be large; an effect the other way counts as inactive or inconclusive.

`CC(=O)c1c(C)[nH]c(C(=O)Nc2ccc(C)c(S(=O)(=O)N(C)C)c2)c1C` gave Shiga inhibitor -8, Cycloheximide cs -2, Pf growth 48h 233%, HCV inhibitor inconclusive, AMA1 RON2 block -1% and Pf growth 96h -7%.
`N#CCCN1CCN(Cc2ccccc2)CCC1=O` gave Shiga inhibitor -9, Cycloheximide cs 1, Pf growth 48h 37%, HCV inhibitor 5%, AMA1 RON2 block -3% and Pf growth 96h 1%.
Screening CC1=C(C(=O)N2CCCCCC2)CC(CC(=O)NCCN2CCOCC2)C(=O)N1Cc1ccc(C(C)(C)C)cc1 (stereo not drawn) returned AMA1 RON2 block -2%.
Screening CCCCNc1c(-c2ccc(Sc3ccc(OC)cc3)cc2)nc2cc(C)ccn12 returned HCV inhibitor 10µM* and AMA1 RON2 block 18%.
Screening CC1=Nc2cc(C(=O)N3CCCCC3)ccc2Sc2ccc(C)cc21 returned Shiga inhibitor -3, Cycloheximide cs 18, Pf growth 48h 9.3µM*, HCV inhibitor -1%, AMA1 RON2 block -7% and Pf growth 96h 32%.
Cc1ccc(C(=O)CN(CCC(=O)O)C(=O)c2ccncc2)cc1 was read as Pf growth 48h 30%, HCV inhibitor 18%, AMA1 RON2 block -5% and Pf growth 96h 7%.
CCCCn1c(N)c(N(CC(C)C)C(=O)C2CCN(S(=O)(=O)c3ccccc3)CC2)c(=O)[nH]c1=O was read as Pf growth 48h inconclusive, HCV inhibitor inconclusive, AMA1 RON2 block 2% and Pf growth 96h inconclusive.
O=C(Nc1cccc(-c2cn3ccccc3n2)c1)C1CC1 was read as Shiga inhibitor 46*, Cycloheximide cs 35*, Pf growth 48h 40%, HCV inhibitor inconclusive, AMA1 RON2 block 5% and Pf growth 96h 31%.
Screening CCOC(=O)c1cnc2c(ccc3ccccc32)c1NCCCN(C)C returned Shiga inhibitor 131*, Cycloheximide cs 33*, Pf growth 48h 4.1µM*, HCV inhibitor inconclusive, AMA1 RON2 block 0% and Pf growth 96h inconclusive.
`CCC(Cc1ccccc1)NC(=O)CCNS(=O)(=O)c1cc(Br)cnc1N` (stereo not drawn) gave Shiga inhibitor -5, Cycloheximide cs -2, Pf growth 48h -22%, HCV inhibitor -14%, AMA1 RON2 block 24% and Pf growth 96h -1%.
Screening COc1ccc(C(C(=O)NCc2ccccc2)N(Cc2ccco2)C(=O)c2snc(C(N)=O)c2N)cc1OC (stereo not drawn) returned Shiga inhibitor -9, Cycloheximide cs -4, Pf growth 48h 10µM*, HCV inhibitor inconclusive, AMA1 RON2 block -10% and Pf growth 96h 14%.
`COc1ccc(Nc2c3c(nc4ccccc24)CCC3)cc1` gave Shiga inhibitor -5, Cycloheximide cs -3, Pf growth 48h inconclusive, HCV inhibitor inconclusive, AMA1 RON2 block 4% and Pf growth 96h -28%.
COC(C(=O)Nc1ccnn1C1CCN(Cc2ccc(Cl)s2)CC1)c1ccccc1 (stereo not drawn) was read as Shiga inhibitor 8, Cycloheximide cs -3, Pf growth 48h inconclusive, HCV inhibitor -9%, AMA1 RON2 block 1% and Pf growth 96h 9%.
For O=C(CCl)N1N=C(c2ccco2)CC1c1ccco1 (stereo not drawn) the results were Shiga inhibitor -4, Cycloheximide cs 0, Pf growth 48h 13µM*, HCV inhibitor 11µM*, AMA1 RON2 block -24% and Pf growth 96h 13µM*.
Screening CCOC(=O)c1c(CN(C)C)n(-c2ccccc2)c2cc(Br)c(OC)cc12 returned Shiga inhibitor 9, Cycloheximide cs -2, Pf growth 48h inconclusive, HCV inhibitor 7.9µM*, AMA1 RON2 block inconclusive and Pf growth 96h 14%.
Screening O=[N+]([O-])c1cccc(-c2noc(-c3cccs3)n2)c1 returned Shiga inhibitor 78*, Cycloheximide cs 34*, Pf growth 48h 227%, HCV inhibitor -8%, AMA1 RON2 block -9% and Pf growth 96h inactive.
COc1ccc(CNC[C@H]2O[C@@H](n3ccc(=O)[nH]c3=O)[C@H](O)[C@@H]2O)cc1 was read as AMA1 RON2 block 7%.
Screening Cc1cccc(-n2c(O)c(C=NCc3ccccn3)c3ccccc3c2=O)c1 returned Shiga inhibitor -12, Cycloheximide cs -7, Pf growth 48h -24%, HCV inhibitor -5%, AMA1 RON2 block 28% and Pf growth 96h -21%.
`Cc1nc(C)c(-c2csc(Nc3cccnc3)n2)s1` gave Shiga inhibitor 38*, Cycloheximide cs 34*, Pf growth 48h 18%, HCV inhibitor inconclusive and AMA1 RON2 block 5%.
`CC(C)c1cc(C(=O)N/N=C/c2ccoc2)cs1` gave Shiga inhibitor 74*, Cycloheximide cs 42*, Pf growth 48h 3%, HCV inhibitor -10%, AMA1 RON2 block 90% and Pf growth 96h -12%.
`O=C(Cc1ccccc1)Nc1ccc2c(c1)OC1(CCCC1)O2` gave Pf growth 48h 126%, HCV inhibitor -1%, AMA1 RON2 block -28% and Pf growth 96h 141%.
`Cc1ccc(S(=O)(=O)Nc2nc3ccccc3nc2NCC2CCCO2)cc1C` (stereo not drawn) gave Shiga inhibitor -4, Cycloheximide cs -3, Pf growth 48h 2%, HCV inhibitor 9%, AMA1 RON2 block 14% and Pf growth 96h 11%.
CC1=CC(=C2C(=O)c3ccccc3C2=O)C=C(C)O1 was read as Shiga inhibitor 18, Cycloheximide cs 11*, Pf growth 48h 26%, HCV inhibitor -13%, AMA1 RON2 block 5% and Pf growth 96h -27%.
For Cc1ccc(/C(=N/Nc2ncnc3ccccc23)C(=O)O)cc1 the results were Shiga inhibitor 93*, Cycloheximide cs 80*, Pf growth 48h 76%, HCV inhibitor 7%, AMA1 RON2 block 75% and Pf growth 96h -5%.
Cc1ccc2cc(CCNC(=O)c3ccc(S(=O)(=O)N4CCCCC4)cc3)c(=O)[nH]c2c1 was read as Shiga inhibitor 16, Cycloheximide cs 6, Pf growth 48h inconclusive, HCV inhibitor inconclusive, AMA1 RON2 block -2% and Pf growth 96h inconclusive.
COc1ccc2nc(NC(=O)CSc3n[nH]c(N)n3)sc2c1 was read as Pf growth 48h 59%, HCV inhibitor inconclusive, AMA1 RON2 block 56% and Pf growth 96h 68%.
`CS(=O)(=O)N1CCN(c2ccccc2NC(=O)c2ccc(-c3ccc(Cl)cc3Cl)o2)CC1` gave Shiga inhibitor 14, Cycloheximide cs 10, Pf growth 48h 12µM*, HCV inhibitor -5% and AMA1 RON2 block -4%.
For O=C(O)c1ccc(S(=O)(=O)c2ccc3c(c2)C(=O)N(NC(=O)c2ccncc2)C3=O)cc1 the results were Shiga inhibitor 7, Cycloheximide cs 8, Pf growth 48h 11%, HCV inhibitor 8%, AMA1 RON2 block 5% and Pf growth 96h 14%.
Cc1cccc(-c2nc(=S)c3c(o2)CCCC3)c1 was read as Shiga inhibitor 129*, Cycloheximide cs 48*, Pf growth 48h 232%, HCV inhibitor 12% and AMA1 RON2 block 39%.
CCc1ccc(NC(=O)c2cccc(C(=O)Nc3ccc(CC)cc3)n2)cc1 was read as Shiga inhibitor 42, Cycloheximide cs 13, Pf growth 48h inconclusive, HCV inhibitor -15%, AMA1 RON2 block -2% and Pf growth 96h inconclusive.
Screening O=C(NC1CC(=O)N(c2ccc3c(c2)OCCO3)C1)N1CCCCC1 (stereo not drawn) returned Pf growth 48h 2%, HCV inhibitor -8%, AMA1 RON2 block -14% and Pf growth 96h 33%.
